High-throughput results (PubChem BioAssay)
Shown are actives, neighbours in structure and some others; about 4.7% of the full set was active somewhere.
PfHsp90 yeast 2 – inhibits growth of yeast expressing Plasmodium falciparum Hsp90 | S. cerevisiae expressing PfHsp90, BacTiter-Glo ATP, 48 h; yeast lacking PDR1 and PDR3 efflux regulators | inhibition, % at 9.4 µM | 0.32% of 310,000 active;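 active means every replicate shows inhibition above about 80%, whatever the replicate mean, limit read from the data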;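 further: 0% = DMSO neutral controls and 100% = 20 µM radicicol positive controls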
TIM10 inh – TIM10 yeast growth inhibition | S. cerevisiae TIM10 strain growth, BacTiter-Glo luminescence, 24 h | inhibition, % at 10 µM | 1.4% of 330,000 active;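 active means inhibition of 40% or more at the single tested concentration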;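 further: wild-type TIM10 isogenic control strain grown at permissive 25 °C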
SKKanGAS inh – inhibitors of SKKanGAS S. pyogenes growth in kanamycin (SK-promoter or general growth effect); inhibition, % at 7.5 µM; BacTiter-Glo, 6 h; AID 1662; 1.3% of 300,000 active;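 active means mean replicate score, as percent of positive control median, at least 50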;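 further: strain carries kanamycin resistance gene driven by streptokinase promoter and grows in 40 µg/ml kanamycin; loss of luminescence reflects streptokinase promoter inhibition or plain growth inhibition; 0% = median of DMSO wells and 100% = positive control at its reference dose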
tim23-1 inh – growth inhibitors of tim23-1 mutant yeast; 1.3% of 330,000 active; inhibition, % at 20 µM; S. cerevisiae tim23-1 growth, BacTiter-Glo luminescence, 24 h;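 active means growth inhibition of the mutant yeast at or above 50%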;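 further: temperature-sensitive mutant grown at 25 °C; plate controls were DMSO-treated mutant yeast for no effect and medium wells lacking yeast for full effect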
EBI2 antag – antagonists of human EBI2 receptor; P32249; EBI2 beta-arrestin recruitment, luminescence, 7a,25-OHC stimulated; inhibition, % at 5 µM; 0.81% of 360,000 active; AID 651636; in the data active means inhibition above about 38%;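 further: enzyme fragment complementation signal reports receptor beta-arrestin coupling in cells; 0% = agonist plus DMSO wells and 100% = wells without agonist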
Target sequence (P32249 whole entry, looked up, the tested form may be a part): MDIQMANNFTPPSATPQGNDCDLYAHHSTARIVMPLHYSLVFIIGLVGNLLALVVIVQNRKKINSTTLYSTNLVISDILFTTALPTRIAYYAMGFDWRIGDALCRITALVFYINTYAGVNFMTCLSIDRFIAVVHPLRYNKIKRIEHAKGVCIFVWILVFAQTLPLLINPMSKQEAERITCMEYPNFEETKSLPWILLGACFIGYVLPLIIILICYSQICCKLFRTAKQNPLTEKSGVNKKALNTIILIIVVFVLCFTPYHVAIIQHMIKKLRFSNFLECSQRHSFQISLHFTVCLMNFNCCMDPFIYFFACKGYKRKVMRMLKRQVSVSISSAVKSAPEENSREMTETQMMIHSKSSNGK
tim10-1 inh – inhibits growth of tim10-1 mutant yeast. S. cerevisiae tim10-1 ts strain growth, BacTiter-Glo, 24 h. inhibition, % at 20 µM. 2.2% of 330,000 active. AID 463190;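 active means inhibition of at least 40%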;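 further: mutant grown at 25 °C; 0% = DMSO wells with yeast and 100% = wells holding no yeast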
tim10-1 confirm – confirmation of tim10-1 mutant yeast growth inhibitors; shares compounds with tim10-1 inh; S. cerevisiae tim10-1 ts strain growth, BacTiter-Glo, 24 h; inhibition, % at 20 µM; 56% of 7,400 active; AID 463213;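 active means inhibition of yeast growth at or above a set limit in either of two repeat tests at 20 µM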;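 further: tim10-1 mutant grown at permissive 25 °C to find synthetic lethal compounds; 0% = DMSO yeast wells and 100% = medium wells without yeast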
TIM10 conf – TIM10 yeast growth inhibition, confirmed | inhibition, % at 10 µM | 63% of 4,600 active | S. cerevisiae tim10 strain growth, BacTiter-Glo luminescence, 24 h | shares compounds with TIM10 inh;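 active means inhibition of yeast growth at or above a set limit in either of two replicates at 10 µM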;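 further: this counterscreen used the strain with wild-type TIM10; 0% = yeast with DMSO and 100% = medium wells lacking yeast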
tim23-1 confirm – confirmation of tim23-1 mutant yeast growth inhibitors; shares compounds with tim23-1 inh; S. cerevisiae tim23-1 growth, BacTiter-Glo luminescence, 24 h; inhibition, % at 20 µM; 83% of 4,400 active; AID 463218;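 active means inhibition above about 39% in either of two replicate wells at 20 µM, limit read from the data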;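 further: temperature-sensitive tim23-1 mutant grown at 25 °C; 0% = DMSO wells with yeast and 100% = medium wells without yeast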
EBI2 antag conf – EBI2 (human) antagonism, single concentration confirmation | shares compounds with EBI2 antag | EBI2 beta-arrestin luminescence, 7a,25-OHC antagonism | inhibition, % at 5 µM | 29% of 2,400 active;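 active means inhibition of at least 50%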
EBI2 ag – activates EBI2, counter-screen for EBI2 antagonists; shares compounds with EBI2 antag; 2,400 tested, under 10 active; EBI2-expressing cells, agonist mode, luminescence, 60 min; 0% vehicle, 100% 7α,25-dihydroxycholesterol control; activation, % at 5 µM;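 active means activation of at least 50%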
bGal counter – counter-screen for EBI2 antagonists: E. coli beta-galactosidase inhibition. inhibition, % at 5 µM. 1% of 2,400 active. AID 652176. shares compounds with EBI2 antag. purified beta-galactosidase, luminescent Galacton Star, 15 min;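 active means replicate-average signal at least 3 plate SD below neutral wells, shown as high inhibition, flagging enzyme-inhibiting false positives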;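 further: 0% = DMSO wells with enzyme and 100% = wells lacking enzyme; higher means stronger loss of beta-gal luminescence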
* = called active by the depositor; ? = inconclusive; . = no result given.

SMILES | PfHsp90 yeast 2 | TIM10 inh | SKKanGAS inh | tim23-1 inh | EBI2 antag | tim10-1 inh | tim10-1 confirm | EBI2 antag conf | EBI2 ag | bGal counter | others
Cc1ccc(N2CCN(C(=O)c3cc(-c4ccc(F)cc4)[nH]c3C)CC2C)cc1 (configuration not stated) | -55 | 32 | 25 | 74* | 53* | 52* | 51* | 33 | 1 | 6 | tim23-1 confirm=55*
CCN1C(=O)CC(NCc2ccc(S(N)(=O)=O)cc2)C1=O (configuration not stated) | -12 | -12 | -3 | 13 | -16 | -4 | . | . | . | .
CN(C)c1ccc(/C=N/NC(=S)NCc2ccccc2)cc1 | . | 55* | 10 | 26 | 49* | 43* | 32* | 28 | 1 | 4 | TIM10 conf=44*
S=c1[nH]nc(-c2cc(-c3ccccc3)n[nH]2)n1/N=C/C(Br)=C/c1ccccc1 | . | 14 | 18 | 50 | 52* | 47* | 43* | 48 | 0 | 8
O=C(c1cc2cc(Cl)ccc2[nH]1)N1CCN(Cc2ccc3c(c2)OCO3)CC1 | 8 | 25 | 25 | 37 | 95* | 49* | -27 | 85* | -1 | -17
COc1ccc(NC(=O)Cc2ccc(Cl)c(Cl)c2)cn1 | -26 | -6 | -1 | 23 | 3 | -11 | . | . | . | .
COc1cccc(N2CCN(C(=O)c3cc(-c4ccc(F)cc4)[nH]c3C)CC2)c1 | -27 | 21 | 12 | 39 | 89* | 50* | 27 | 69* | -1 | -14
OC1CCN(c2cc(-c3ccccc3)nc3cc(-c4ccc(F)cc4)nn23)CC1 | 13 | 32 | 35 | 16 | 36 | 31 | . | . | . | .
COc1ccc(Br)cc1C(C[N+](=O)[O-])c1c(N)n(C)c(=O)n(C)c1=O (configuration not stated) | 1 | 19 | 8 | 37 | -14 | 28 | . | . | . | .
CN(Cc1ccccc1)N=Nc1ccccc1 | . | . | . | . | 6 | . | . | . | . | .
CCN(CC(=O)NC(C)C)C(=O)Cc1ccc(C)c(C)c1 | -27 | 4 | 0 | 5 | -4 | 5 | . | . | . | .
COc1ccccc1Cc1c(-c2ccc(C#N)cc2)nc2ccc(C)cn12 | . | . | . | . | 40 | . | . | . | . | .
N#C/C(=C/c1ccc2c(c1)OCO2)C(=O)NCCc1c[nH]c2ccccc12 | -16 | 63* | -4 | 47 | 51* | 63* | 58* | 44 | 1 | 9 | TIM10 conf=56*
O=C1Nc2ccccc2-n2nnnc2C1N1CCN(c2ccc(F)cc2)CC1 (configuration not stated) | . | . | . | . | 3 | . | . | . | . | .
C=C(C)Cn1c(SCC#N)nc2ccccc2c1=O | -13 | -2 | 16 | 4 | 4 | -17 | . | . | . | .
N#C/C(=C\c1ccccc1)C(=O)Nc1cc(S(=O)(=O)N2CCOCC2)ccc1N1CCCC1 | 2 | 49* | 4 | 49 | 75* | 52* | 33* | 66* | -1 | -13 | TIM10 conf=24
O=C(CNC(=O)C1CCCCC1)NCc1ccco1 | -4 | 9 | -3 | -2 | 8 | -14 | . | . | . | .
NC(=O)c1c(NC(=O)c2ccc([N+](=O)[O-])o2)sc2c1CCCC2 | -67 | 16 | 10 | 44 | 8 | 28 | . | . | . | .
CC1(C)CC(=O)/C(=C(\O)c2ccccc2)C(=NCCO)C1 | 0 | 11 | 7 | 12 | -16 | 10 | . | . | . | .
COc1ccc(/C=C\C(=O)c2c(O)ccc3c(C)cc(=O)oc23)cc1OC | -18 | 47* | -6 | 54* | 1 | 53* | 50* | . | . | . | TIM10 conf=51*;tim23-1 confirm=52*
CSc1ccc(/C=C/C(=O)c2ccc(NC(=O)C(C)C)cc2)cc1 | 8 | 32 | 11 | 39 | 75* | 42* | 40* | 66* | -1 | -6
COc1ccc2cc3cc(C(=O)NCc4cccs4)oc3nc2c1 | . | -14 | -11 | 14 | 6 | 9 | . | . | . | .
O=C(CSc1nnc(COc2ccc(F)cc2)o1)N1c2ccccc2CCc2ccccc21 | . | 8 | 2 | 25 | 51* | 42* | 16 | 24 | 0 | 7
O=C(NC(=S)NC1C2CC3CC(C2)CC1C3)c1ccccc1 (configuration not stated) | -1 | 41* | ? | 54* | 26 | 48* | 39* | . | . | . | TIM10 conf=22;tim23-1 confirm=67*
CNC(C)C#Cc1ccc2c(=O)c3cc(C)c(C)cc3oc2c1 (configuration not stated) | -12 | 16 | 13 | 51* | 3 | 42* | 38* | . | . | . | tim23-1 confirm=59*
SMILES | PfHsp90 yeast 2 | TIM10 inh | SKKanGAS inh | tim23-1 inh | EBI2 antag | tim10-1 inh | tim10-1 confirm | EBI2 antag conf | EBI2 ag | bGal counter | others
COc1ccc(N2CC(NC(=O)N3CCc4ccccc43)CC2=O)cc1OC (configuration not stated) | 7 | -5 | -12 | 2 | -6 | 14 | . | . | . | .
COc1cccc(CN2CCN(S(=O)(=O)c3ccc(Br)cc3)CC2)c1 | . | 4 | -17 | 21 | 3 | 17 | . | . | . | .
Cc1ccc(/C=C/C(=O)N2CCN(S(=O)(=O)c3c(C)c(C)cc(C)c3C)CC2)o1 | -26 | 41* | 11 | 30 | 50* | 26 | . | 32 | 1 | 3 | TIM10 conf=-18
CN1CCN(C(=O)/C=C/c2c(F)cccc2Cl)CC1 | 0 | 4 | 0 | -26 | -6 | -7 | . | . | . | .
CC(OC(=O)CNC(=O)COc1ccccc1)C(=O)N(C)Cc1ccccc1 (configuration not stated) | 24 | -4 | -1 | 2 | 4 | -9 | . | . | . | .
Cc1ccccc1/C=N/n1c(C2CCCCC2)n[nH]c1=S | -23 | 26 | 2 | 40 | 3 | 27 | . | . | . | .
O=C1c2ccccc2C(=O)c2c(Nc3ccc(CCO)cc3)ccc(O)c21 | 7 | 34 | 83* | 57* | -7 | 59* | 37* | . | . | . | tim23-1 confirm=51*
O=C(NC(=S)Nc1cc(Cl)ccc1N1CCOCC1)c1ccccc1[N+](=O)[O-] | -29 | 45* | -2 | 56* | 0 | 51* | 50* | . | . | . | TIM10 conf=47*;tim23-1 confirm=55*
Cc1ccc(C)c(N2CCN(C(=O)c3ccc4nsnc4c3)CC2)c1 | -11 | 28 | 5 | 61* | 47* | 57* | 26 | 13 | 0 | -4 | tim23-1 confirm=47*
